The panel holds about 83,000 compounds, 20% with a hit somewhere; the sample as a whole holds those more often.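 Cell lines were cultured in 96-well plates, exposed to a single compound concentration, and assessed for percent growth 48 hours later.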 A number with no mark means an inactive call. Calls of active or inactive are those of the source. The calls were made as follows: active = growth percent below 10; inactive = the rest.

Holding throughout (experiment): NCI-60 one-dose screen, 48 h (100 = growth as untreated, 0 = no growth, -100 = all killed)
Conditions in all cases: 10 µM unless noted

For assay [1], the system named is NCI-H23 lung.
Assay [2] has as its system NCI-H226 lung.
Assay [3] has as its system NCI-H322M lung.
The test system of assay [4] is HOP-62 NSCLC.
The subject of assay [5] is HOP-92 NSCLC.
Assay [6] has as its system NCI-H522 lung.
In assay [7] the test system is A549/ATCC NSCLC.
In assay [8] the test system is 786-0 renal.
Assay [9] has as its system COLO 205 colon.
Assay [10] deals with DU-145 prostate.
Assay [11] concerns MALME-3M melanoma.
For assay [12], the system named is MDA-MB-231 breast.
Assay [13] has as its system RXF 393 renal.
Assay [14] relates to SF-268 CNS.
Assay [15] deals with SF-295 CNS.
In assay [16] the test system is SF-539 CNS.
Assay [17] relates to UACC-257 melanoma.
For assay [18], the system named is M14 melanoma.
For assay [19], the system named is K-562 leukemia.
The test system of assay [20] is NCI-H460 lung.

As for `CC(C)(C)OC(=O)N1CCN(CCn2cc(C(F)(F)F)c3c(Cl)ncnc32)CC1`, the growth is 44.8% in assay [1]; 108% in assay [2]; 96.2% in assay [3]; 88.6% in assay [4]; -23.1% (active) in assay [5]; -2.6% (active) in assay [6]. Also, the growth in assay [7] was 96%; in [8] it was 107%; in assay [9] it was 102%; in assay [10], 39.8%; in assay [11] it was 112%; in assay [12], 57.9%. Also, the growth was 47% in assay [13]; 69.5% in assay [14]; 99.6% in assay [15]; 97.3% in assay [16]; 85.4% in [17]; 14% in assay [18].

For `c1ccc(CNCCN(CCNCc2ccccn2)Cc2ccc3ccccc3c2)nc1`, the growth in assay [1] was 21.5%; in assay [2] it was -17.9% (active); in assay [3], 12.2%; in assay [4], -17.4% (active); in assay [5], -7.66% (active); in assay [6], 14.1%. Besides, the growth in assay [7] is -14.5% (active); in assay [8], -46.4% (active); in [9], -5.97% (active); in [10] it was 13.7%; in assay [19], -0.99% (active); in assay [11], 24.6%. Besides, the growth in [12] was 4.02% (active); in assay [13], 45.1%; in [14], 19%; in assay [15], -35.6% (active); in [16], -34.8% (active); in assay [17] it was 31.7%. Further, the growth in assay [18] is -49.4% (active).

`CC(=O)Cc1cccnc1`: the growth in assay [1] is 96.5%; in [2], 95.4%; in assay [3], 102%; in [4] it was 108%; in assay [5], 102%; in assay [6] it was 96.3%. Further, the growth in [7] is 101%; in [8], 103%; in assay [9], 115%; in assay [10] it was 110%; in assay [19], 86.7%; in assay [11], 103%. The growth in assay [12] is 99.9%; in [13] it was 103%; in assay [14], 104%; in assay [15] it was 99.2%; in assay [16], 102%; in [17], 96.8%. Moreover, in [18], the growth was 101%.

In the case of `C=CC(=O)NC(=O)Nc1ccccc1Cl`, the growth is 103% in assay [1]; 94.2% in assay [2]; 90.2% in assay [3]; 89.8% in [4]; 86.2% in assay [5]; 6.09% (active) in [6]. Also, the growth was 75.4% in assay [7]; 74.3% in [8]; 88.9% in assay [9]; 48.4% in [10]; 41.2% in assay [19]; 83% in [11]. For the same compound, the growth was 72.4% in assay [12]; 88.7% in [13]; 96.7% in assay [14]; 101% in assay [15]; 72.3% in assay [16]; 71.9% in assay [17]. The growth in [18] was 70%.

In the case of `CCOC(=O)C(C)(CSSCC(C)(NC(=O)c1ccc2ccccc2c1)C(=O)OCC)NC(=O)c1ccc2ccccc2c1` (centres undefined), the growth in assay [1] is 98.3%; in assay [2], 97.9%; in assay [3], 96.7%; in assay [4] it was 105%; in assay [20], 102%; in assay [5], 105%. The growth in assay [6] was 92.9%; in [7], 26.4%; in assay [9] it was 121%; in assay [10], 117%; in [19], 91.1%; in assay [11], 115%. Also, the growth in assay [12] was 114%; in [14], 102%; in assay [15], 96.2%; in [16] it was 114%; in assay [17] it was -17.8% (active); in [18], 114%.

Regarding `COc1ccc(-c2nnc(SCC(=O)Nc3ccc(C(=O)/C=C/c4ccccc4)cc3)o2)cc1OC`, the growth in assay [1] is 88%; in assay [2], 89%; in assay [3], 90.8%; in assay [4] it was 119%; in assay [5], 105%; in assay [6], 91.4%. Besides, the growth was 97.7% in assay [7]; 101% in assay [8]; 113% in assay [9]; 96.7% in assay [10]; 95.4% in assay [19]; 104% in [11]. The growth in [12] was 106%; in [13], 99.8%; in assay [14] it was 97.6%; in [15], 104%; in assay [16], 95.7%; in assay [17] it was 105%.

`Cc1cc(Nc2ccc(Cl)c(Cl)c2)nc(N)n1`: the growth was 89.5% in assay [1]; 92% in assay [2]; 110% in assay [3]; 98.3% in assay [4]; 97.7% in assay [5]; 78.3% in [6]. In addition, the growth was 71.8% in [7]; 78.9% in [8]; 107% in [9]; 94.3% in assay [10]; 87.4% in assay [19]; 121% in assay [11]. In addition, the growth is 101% in assay [12]; 72.9% in [13]; 95.2% in assay [14]; 96.8% in assay [15]; 99.9% in assay [16]; 77.1% in [17]. In addition, the growth in assay [18] was 91.6%.

Regarding `NC(=NCCCOc1ccc(F)cc1)Nc1ccc(Cl)c(Cl)c1`, the growth in assay [1] was 67.9%; in assay [2] it was 76.2%; in assay [3], 69.3%; in assay [4] it was 78.7%; in assay [5], 16.5%; in [6], 67.6%. Moreover, the growth in assay [7] is 82.5%; in assay [8] it was 67.6%; in [9], -57.7% (active); in [10], 80.2%; in assay [19], 12.6%; in [11] it was 98.1%. The growth in assay [12] was 44%; in assay [13], 68.6%; in [14], 54.9%; in [15] it was 76.6%; in assay [16], 79.1%; in assay [17], 77.2%. The growth in assay [18] is 63.6%.

These data come from PubChem BioAssay (NCI).
